71 compounds from ChEMBL document CHEMBL4808148, “HDAC6 screening dataset using tau-based substrate in an enzymatic assay yields selective inhibitors and activators” (2021) can be followed below.

Where “and” joins values, the source holds several entries; their conditions need not be identical. Equal values may be shown once. Among all 5,600 compounds or so, about 150 (2.7%) showed an effect of 50% or more. The entries come from a sample that favours strong results as a whole.

The target in test [1] is T1, Protein deacetylase HDAC6 (Homo sapiens) (UniProt Q9UBN7).
T1 sequence (whole entry): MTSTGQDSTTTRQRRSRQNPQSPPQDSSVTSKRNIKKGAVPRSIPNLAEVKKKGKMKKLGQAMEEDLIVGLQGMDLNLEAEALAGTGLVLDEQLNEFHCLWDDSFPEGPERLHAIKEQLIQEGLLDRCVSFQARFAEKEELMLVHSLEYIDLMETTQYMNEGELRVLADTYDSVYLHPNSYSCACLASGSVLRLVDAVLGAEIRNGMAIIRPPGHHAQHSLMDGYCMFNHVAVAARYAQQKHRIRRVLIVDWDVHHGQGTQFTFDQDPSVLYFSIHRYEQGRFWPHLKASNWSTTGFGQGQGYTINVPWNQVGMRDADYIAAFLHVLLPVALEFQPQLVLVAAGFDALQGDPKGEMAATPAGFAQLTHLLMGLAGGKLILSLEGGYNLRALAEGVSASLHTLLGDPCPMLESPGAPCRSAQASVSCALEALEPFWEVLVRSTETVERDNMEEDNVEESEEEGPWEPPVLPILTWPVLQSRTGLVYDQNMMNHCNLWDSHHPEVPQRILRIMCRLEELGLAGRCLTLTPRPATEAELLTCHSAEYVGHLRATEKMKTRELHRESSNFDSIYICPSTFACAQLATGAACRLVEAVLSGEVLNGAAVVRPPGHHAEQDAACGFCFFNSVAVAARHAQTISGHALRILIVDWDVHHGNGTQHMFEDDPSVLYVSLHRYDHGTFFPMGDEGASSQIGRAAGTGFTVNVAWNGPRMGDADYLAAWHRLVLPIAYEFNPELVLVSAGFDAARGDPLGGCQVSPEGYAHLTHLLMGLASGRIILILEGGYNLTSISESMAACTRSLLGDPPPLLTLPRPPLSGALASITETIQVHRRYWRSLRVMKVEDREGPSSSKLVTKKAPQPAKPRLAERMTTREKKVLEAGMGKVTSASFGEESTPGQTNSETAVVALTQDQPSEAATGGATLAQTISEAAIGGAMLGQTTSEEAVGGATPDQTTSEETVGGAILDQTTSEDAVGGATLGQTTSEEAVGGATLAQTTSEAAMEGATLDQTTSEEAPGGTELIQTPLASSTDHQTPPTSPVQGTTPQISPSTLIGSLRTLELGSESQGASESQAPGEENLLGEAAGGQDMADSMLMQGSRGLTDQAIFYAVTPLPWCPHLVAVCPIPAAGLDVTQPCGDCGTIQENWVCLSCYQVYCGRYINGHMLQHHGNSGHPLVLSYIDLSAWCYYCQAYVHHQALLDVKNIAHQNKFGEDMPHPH
The conditions noted are these: at 10 µM.

The target of test [2] is Protein deacetylase HDAC6 (Homo sapiens) (UniProt Q9UBN7). As to conditions: at 10 µM. This is another data set of the same source.

As for `CC(C(=O)O)c1ccc(N2Cc3ccccc3C2=O)cc1` (stereo unspecified), the inhibition – broadly, the drop in the measured response relative to a control, in per cent – in test [1] worked out at 82.1%.
Same read-out and setting: in the case of `COc1cc(C(=O)NC2CCCNC2)cc(OC)c1OC` (stereo unspecified) it was -2.46%.
The same measure, in the same setting: in the case of `NCC(=O)N1C[C@H](NC(=O)c2ccccc2)C[C@H]1C(=O)O` it was -0.8%.
Regarding `COc1ccc(Cl)cc1[C@]1(F)C(=O)Nc2cc(C(F)(F)F)ccc21`, the inhibition in test [1] is -2.57%.
Take `COc1cc(/C=C/c2ccc(OC)cc2OC)cc(OC)c1`: the inhibition in test [1] was 19.4%.
Still for that read-out and setting: to `CN1CCc2c(c3ccccc3n2Cc2ccc(C(=O)NO)cc2)C1` belongs 97%; to `COc1ccc(C(C)=O)c(O)c1`, 0.72%; to `O=C(O)Cc1cc2ccccc2nc1C(=O)O`, 6.45%.
On the same count and under the same terms, to `O=C(NCC(=O)N1CCCCC1)Nc1ccc2nnsc2c1` belongs 4.96%; to `Nc1ncccc1-c1nc2ccc(-c3ccccc3)nc2n1-c1ccc(C2(N)CCC2)cc1`, 0.11%; to `Clc1ccc2c(N3CCN(CCCN4CCN(c5ccnc6cc(Cl)ccc56)CC4)CC3)ccnc2c1`, -8.35%.
Take `COc1ccc(CNC(=O)Nc2ncc([N+](=O)[O-])s2)cc1`: the inhibition in test [1] is 64.8%.
For the compound `CCOC(=O)c1ccc(O)cc1`, the inhibition in test [1] stood at -0.21%.
Same read-out and setting: to `c1ccc(Cn2c(N3CCNCC3)nc3ccccc32)cc1` belongs -7.7%; to `O=C(O)/C=C/c1ccc(O)cc1`, -0.48%; to `O=C(/C=C/c1cccc(S(=O)(=O)Nc2ccccc2)c1)NO`, 97.7%.
On the same count and under the same terms, in the case of `O=C(O)Cc1cccc2c(=O)cc(-c3ccccc3)oc12` it was 2.51%.
Same read-out and setting: in the case of `O=C1c2ccccc2C(=O)C1c1ccc(Cl)cc1` it was -0.61%.
Consider `CC(C)NCC(O)COc1ccc(CC(N)=O)cc1` (stereo unspecified), for which, in test [1], the inhibition is 8.69% and 11.7%.
Same read-out and setting: in the case of `Oc1cccc(-c2c3nc(c(-c4cccc(O)c4)c4ccc([nH]4)c(-c4cccc(O)c4)c4nc(c(-c5cccc(O)c5)c5ccc2[nH]5)CC4)C=C3)c1` it was 2.63%; in that of `COc1cc(C(=S)N2CCOCC2)cc(OC)c1OC`, 97.4%.
The same measure, in the same setting: in the case of `O=C(c1cc(C2CC2)on1)N(C1CCCCC1)C1CCCCC1` it was 9.33%; in that of `O=C(NCC1CN(c2ccc(N3CCOCC3=O)cc2)C(=O)O1)c1ccc(Cl)s1` (stereo unspecified), 2.41%.
Still for that read-out and setting: to `O=C(O)Cc1ccc(CCNS(=O)(=O)c2ccc(Cl)cc2)cc1` belongs 9.85%; to `OC(c1ccc(-c2ccc(CN3CCN(Cc4ccncc4)CC3)cc2)c(F)c1)(C(F)(F)F)C(F)(F)F`, -2.34%.
For `CC(C)(C)[C@H]1CC[C@H](CC2=C(O)C(=O)c3ccccc3C2=O)CC1`, the inhibition in test [1] is 4.06%.
Still for that read-out and setting: in the case of `O=c1c(O[C@@H]2O[C@H](CO)[C@H](O)[C@H](O)[C@H]2O)c(-c2ccc(O)c(O)c2)oc2cc(O)cc(O)c12` it was 11.7%; in that of `Nc1ccc(-c2nc3ccc(-c4nc5ccc(N)cc5[nH]4)cc3[nH]2)cc1`, 0.97%.
On the same count and under the same terms, to `CCCCc1nc2cc(/C=C/C(=O)NO)ccc2n1CCN(CC)CC` belongs 97.3%.
`Cc1nc(N)sc1-c1ccnc(Nc2ccc(N3CCOCC3)cc2)n1`: the inhibition in test [1] amounted to 71.7%.
On the same count and under the same terms, to `O=c1c(-c2ccccc2)c1-c1ccccc1` belongs 10.5%.
Consider OXALIPLATIN, CHEMBL414804, for which, in test [2], the inhibition is -4.35%.
In the case of `CCCCCCCCCCCCCCCC(=O)N[C@@H](CCC(=O)NCCCC[C@H](NC(=O)[C@H](C)NC(=O)[C@H](C)NC(=O)[C@H](CCC(N)=O)NC(=O)CNC(=O)[C@H](CCC(=O)O)NC(=O)[C@H](CC(C)C)NC(=O)[C@H](Cc1ccc(O)cc1)NC(=O)[C@H](CO)NC(=O)[C@H](CO)NC(=O)[C@@H](NC(=O)[C@H](CC(=O)O)NC(=O)[C@H](CO)NC(=O)[C@@H](NC(=O)[C@H](Cc1ccccc1)NC(=O)[C@@H](NC(=O)CNC(=O)[C@H](CCC(=O)O)NC(=O)[C@H](C)NC(=O)[C@@H](N)Cc1cnc[nH]1)[C@@H](C)O)[C@@H](C)O)C(C)C)C(=O)N[C@@H](CCC(=O)O)C(=O)N[C@@H](Cc1ccccc1)C(=O)N[C@H](C(=O)N[C@@H](C)C(=O)N[C@@H](Cc1c[nH]c2ccccc12)C(=O)N[C@@H](CC(C)C)C(=O)N[C@H](C(=O)N[C@@H](CCCNC(=N)N)C(=O)NCC(=O)N[C@@H](CCCNC(=N)N)C(=O)NCC(=O)O)C(C)C)[C@@H](C)CC)C(=O)O`, in test [1], the inhibition was -0.77%.
The same measure, in the same setting: to `CNC(=O)c1ccccc1Sc1ccc2c(/C=C/c3ccccn3)n[nH]c2c1` belongs 98.1%; to `O=C(NCc1ccc2c(c1)OCO2)c1c(Cl)cccc1Cl`, 3.64%.
In the case of `COc1ccc(O)cc1`, the inhibition in test [1] was 1.74%.
As to `C[C@H](C[C@H](N)C(=O)O)C(=O)O`, the inhibition in test [1] amounted to 2.11%.
For `OC(CN1CCNCC1)Cn1c2ccc(Br)cc2c2cc(Br)ccc21` (stereo unspecified), in test [1], the inhibition is -4.75%.
On the same count and under the same terms, in the case of `O=C1COc2c(CCNCCN(C(=O)CCNCCc3ccc(Cl)c(Cl)c3)C3CCCCC3)ccc(O)c2N1` it was 3.6%.
On to `N=C1NC(=O)/C(=C/c2ccc(O)cc2)S1`, for which, in test [1], the inhibition was 14%.
Take SPIRAMYCIN, CHEMBL6195749: the inhibition in test [2] was -1.63%.
Take `CC(=O)/N=c1/sc(S(N)(=O)=O)nn1C`: in test [1], the inhibition was 0.67%.
Same read-out and setting: to `CCN(CC)Cc1ccc(Nc2ccnc3cc(Cl)ccc23)cc1O` belongs 0.37%.
On the same count and under the same terms, in the case of `c1ccc2[nH]c(-c3cscn3)nc2c1` it was 84.5%; in that of `Cn1c(-c2ccccc2)nnc1S(C)(=O)=O`, -7.28%.
Same read-out and setting: in the case of `COc1cc(C(C)=O)ccc1O` it was 4.49%; in that of `COc1cc2ncnc(Nc3cccc(Br)c3)c2cc1OC`, -6.11%; in that of `Cc1ccc2c(N3CCN(CCc4cccc(N5CCNC5=O)c4)CC3)cccc2n1`, -3.2%.
Turning to `NCCNS(=O)(=O)c1ccc(Cl)c2ccncc12`, the inhibition in test [1] was found to be -2.71%.
Same read-out and setting: in the case of `COc1ccccc1C(=O)Nc1cc2c(cc1N1CCCC1)n(C)c(=O)n2C` it was -4.48%; in that of `CC(C)Oc1ccc(Cc2ccc(NC3=NCCN3)cc2)cc1`, 18.9%; in that of `CCN(CC)CCn1c(=O)c(Cc2ccc(OC)cc2)nc2ccccc21`, -4.21%.
The same measure, in the same setting: in the case of `CCN(CC)c1ccc(C(=C2C=CC(=[N+](CC)CC)C=C2)c2ccccc2)cc1` it was 58.6%.
On the same count and under the same terms, in the case of `COc1cc(-n2cnc3cc(-c4ccc(Cl)cc4)sc3c2=O)ccc1OCCN1CCCC1` it was 2.09%; in that of `O=c1c(O)c(-c2ccc(O)cc2)oc2cc(O)cc(O)c12`, 47.1%; in that of `Cc1cc2ncc(C(=O)NCC(C)(C)NCC(=O)N3CCC[C@H]3C#N)cn2n1`, 2.17%.
Take `N#Cc1cccc(-c2c[nH]c3ncnc(N4CCOCC4)c23)c1`: in test [1], the inhibition is -3.83%.
The same measure, in the same setting: to `CC(=O)N(OCc1ccccc1)[C@@H]1c2cc(C#N)ccc2OC(C)(C)[C@H]1O` belongs 0.48%; to `CC[N+](CC)(CC)CCOc1ccc(/C=C/c2ccccc2)cc1`, -3.25%; to `CC(C)Oc1ccc2c(=O)c3cc(C(=O)O)ccc3oc2c1`, 76.3%.
Same read-out and setting: to `O=C(O)CN1C(=O)c2cccc3cccc(c23)C1=O` belongs 5.8%; to `O=C(O)CCc1c(C(=O)O)[nH]c2cc(Cl)cc(Cl)c12`, 4%; to `CCCCNc1ncc(-c2ccc(CN3CCOCC3)cn2)c(N[C@H]2CC[C@H](O)CC2)n1`, -9.04%.
On to `O=C(O)CCCN1C(=O)c2cccc3cccc(c23)C1=O`, for which the inhibition in test [1] is -1.41%.
The same measure, in the same setting: to `O=c1[nH]cnc2ccccc12` belongs -1.07%.
On the same count and under the same terms, in the case of `O=C(/C=C/c1ccc(O)cc1)c1ccc(O)cc1O` it was 99.7%; in that of `COC(=O)c1ccc(O)cc1`, 11.4%.
Still for that read-out and setting: in the case of `Cn1c(NCCN(CCO)CCCc2ccc([N+](=O)[O-])cc2)cc(=O)n(C)c1=O` it was -7.89%; in that of `Cc1ccc(S(=O)(=O)Nc2nc3ccccc3nc2Nc2ccc3nsnc3c2)cc1`, 1.65%; in that of `C#Cc1cccc(Nc2ncnc3cc(OC)c(OCCCCCCC(=O)NO)cc23)c1`, 94.6%.
With `COc1cc2c(cc1OC)-c1c(C)c3ccc(OC)c(OC)c3c[n+]1CC2`, the inhibition in test [1] is -0.34%.
